Reference: PubChem BioAssay AID1159580 (chemical genetic matrix, 2015)
Hit rate of the full screen: of about 5,500 compounds, about 2,000 (36%) were called active. Not shown: some 18% with an inconclusive outcome. Rule as the data show it: active = normalized growth mostly below about 0.91 (no sharp cut-off); inconclusive = no clear call, values can overlap the other calls; inactive = mostly above about 0.92. The list shows a part of the results.

Assay: chemical genetic growth profiling, strain panel (AID 1159580);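 also: tested at 20 µM; growth read once vehicle control cultures reached saturation at 30 °C; 1 = growth at the plate median or of vehicle wells; lower values mean less growth of the strain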
Details: growth OD

Measured: normalized growth

C[N+]12CCC(CC1)C(OC(=O)C(O)(c1ccccc1)c1ccccc1)C2 (configuration not stated)
inactive: S. cerevisiae deletion strains, locus YJR075W, strain HOC1, active compounds read low 0.982 | S. cerevisiae deletion strains, locus YKL009W, strain mrt4, active compounds read low 0.998 | S. cerevisiae deletion strains, locus YKL068W, active compounds read low 0.985 | S. cerevisiae deletion strains, locus YKL085W, strain MDH1 (second series), active compounds read low 0.994 | S. cerevisiae deletion strains, locus YKL085W, strain MDH1, active compounds read low 0.994 | S. cerevisiae deletion strains, locus YKL160W, strain elf1, active compounds read low 0.962 | S. cerevisiae deletion strains, locus YKL190W, strain CNB1, active compounds read low 1 | S. cerevisiae deletion strains, locus YKR001C, strain vps1, active compounds read low 0.958 | S. cerevisiae deletion strains, locus YKR026C, strain gcn3, active compounds read low 0.984 | S. cerevisiae deletion strains, locus YKR091W, strain srl3, active compounds read low 0.972 | S. cerevisiae deletion strains, locus YLL001W, strain dnm1, active compounds read low 0.922 | S. cerevisiae deletion strains, locus YLL026W, active compounds read low 0.975 | S. cerevisiae deletion strains, locus YLL041C, strain sdh2, active compounds read low 1 | S. cerevisiae deletion strains, locus YLR027C, strain aat2, active compounds read low 0.977 | S. cerevisiae deletion strains, locus YLR039C, strain RIC1, active compounds read low 1.02 | S. cerevisiae deletion strains, locus YLR058C, strain SHM2, active compounds read low 0.985 | S. cerevisiae deletion strains, locus YLR102C, strain apc9, active compounds read low 0.987 | S. cerevisiae deletion strains, locus YLR113W, strain HOG1, active compounds read low 0.975 | S. cerevisiae deletion strains, locus YLR221C, strain rsa3, active compounds read low 0.929 | S. cerevisiae deletion strains, locus YLR258W, strain gsy2, active compounds read low 0.979 | S. cerevisiae deletion strains, locus YLR262C, strain YPT6 (second series), active compounds read low 0.955 | S. cerevisiae deletion strains, locus YLR262C, strain YPT6, active compounds read low 1 | S. cerevisiae deletion strains, locus YLR268W, strain sec22, active compounds read low 0.906 | S. cerevisiae deletion strains, locus YLR320W, strain mms22, active compounds read low 0.952 | S. cerevisiae deletion strains, locus YLR330W, strain CHS5, active compounds read low 0.995 | S. cerevisiae deletion strains, locus YLR342W, strain FKS1 (second series), active compounds read low 1.01 | S. cerevisiae deletion strains, locus YLR342W, strain FKS1, active compounds read low 0.989 | S. cerevisiae deletion strains, locus YLR357W, strain rsc2, active compounds read low 0.983 | S. cerevisiae deletion strains, locus YLR370C, strain arc18, active compounds read low 0.966 | S. cerevisiae deletion strains, locus YLR371W, strain rom2, active compounds read low 0.977 | S. cerevisiae deletion strains, locus YLR384C, strain iki3, active compounds read low 0.985 | S. cerevisiae deletion strains, locus YLR418C, strain cdc73, active compounds read low 0.955 | S. cerevisiae deletion strains, locus YML016C, strain PPZ1, active compounds read low 0.989 | S. cerevisiae deletion strains, locus YML032C, strain rad52, active compounds read low 0.96 | S. cerevisiae deletion strains, locus YML120C, strain ndi1, active compounds read low 0.939 | S. cerevisiae deletion strains, locus YML124C, strain tub3, active compounds read low 0.985 | S. cerevisiae deletion strains, locus YMR058W, strain fet3, active compounds read low 0.981 | S. cerevisiae deletion strains, locus YMR078C, strain ctf18, active compounds read low 0.977 | S. cerevisiae deletion strains, locus YMR125W, strain sto1, active compounds read low 0.924 | S. cerevisiae deletion strains, locus YMR129W, active compounds read low 1.01 | S. cerevisiae deletion strains, locus YMR205C, strain PFK2, active compounds read low 0.948 | S. cerevisiae deletion strains, locus YMR223W, strain ubp8, active compounds read low 1.01 | S. cerevisiae deletion strains, locus YMR231W, strain pep5, active compounds read low 1 | S. cerevisiae deletion strains, locus YMR263W, strain SAP30, active compounds read low 0.985 | S. cerevisiae deletion strains, locus YMR307W, strain GAS1, active compounds read low 1 | S. cerevisiae deletion strains, locus YNL067W, strain RPL9B, active compounds read low 0.978 | S. cerevisiae deletion strains, locus YNL071W, strain lat1, active compounds read low 1 | S. cerevisiae deletion strains, locus YNL128W, strain TEP1, active compounds read low 0.998 | S. cerevisiae deletion strains, locus YNL153C, strain GIM3, active compounds read low 0.98 | S. cerevisiae deletion strains, locus YNL183C, strain NPR1, active compounds read low 0.932 | S. cerevisiae deletion strains, locus YNL209W, strain ssb2, active compounds read low 0.978 | S. cerevisiae deletion strains, locus YNL233W, strain BNI4, active compounds read low 0.978 | S. cerevisiae deletion strains, locus YNL248C, strain rpa49, active compounds read low 0.984 | S. cerevisiae deletion strains, locus YNL250W, strain rad50, active compounds read low 0.985 | S. cerevisiae deletion strains, locus YNL271C, strain bni1, active compounds read low 0.974 | S. cerevisiae deletion strains, locus YNL298W, strain CLA4, active compounds read low 0.984 | S. cerevisiae deletion strains, locus YNL307C, strain MCK1, active compounds read low 0.969 | S. cerevisiae deletion strains, locus YNL322C, strain KRE1 (second series), active compounds read low 0.966 | S. cerevisiae deletion strains, locus YNL322C, strain KRE1, active compounds read low 0.998 | S. cerevisiae deletion strains, locus YNR049C, strain mso1, active compounds read low 0.973 | S. cerevisiae deletion strains, locus YNR052C, strain pop2, active compounds read low 0.986 | S. cerevisiae deletion strains, locus YOL006C, strain TOP1, active compounds read low 0.965 | S. cerevisiae deletion strains, locus YOL012C, strain htz1 0.92 | S. cerevisiae deletion strains, locus YOL147C, strain pex11, active compounds read low 0.985 | S. cerevisiae deletion strains, locus YOR001W, strain rrp6, active compounds read low 1.04 | S. cerevisiae deletion strains, locus YOR061W, strain CKA2, active compounds read low 0.99 | S. cerevisiae deletion strains, locus YOR069W, strain VPS5, active compounds read low 0.986 | S. cerevisiae deletion strains, locus YOR070C, strain gyp1, active compounds read low 0.985 | S. cerevisiae deletion strains, locus YOR080W, strain dia2, active compounds read low 0.97 | S. cerevisiae deletion strains, locus YOR083W, strain WHI5, active compounds read low 0.965 | S. cerevisiae deletion strains, locus YOR106W, strain vam3, active compounds read low 0.951 | S. cerevisiae deletion strains, locus YOR136W, strain idh2, active compounds read low 0.979 | S. cerevisiae deletion strains, locus YOR144C, strain elg1, active compounds read low 0.984 | S. cerevisiae deletion strains, locus YOR184W, strain ser1, active compounds read low 0.96 | S. cerevisiae deletion strains, locus YOR231W, strain MKK1, active compounds read low 0.98 | S. cerevisiae deletion strains, locus YOR265W, strain rbl2, active compounds read low 0.986 | S. cerevisiae deletion strains, locus YOR270C, strain vph1, active compounds read low 0.995 | S. cerevisiae deletion strains, locus YOR290C, strain snf2, active compounds read low 0.966 | S. cerevisiae deletion strains, locus YOR316C, strain cot1, active compounds read low 0.975 | S. cerevisiae deletion strains, locus YPL051W, strain arl3, active compounds read low 0.987 | S. cerevisiae deletion strains, locus YPL055C, strain LGE1, active compounds read low 0.992 | S. cerevisiae deletion strains, locus YPL078C, strain atp4, active compounds read low 0.958 | S. cerevisiae deletion strains, locus YPL106C, strain sse1, active compounds read low 0.94 | S. cerevisiae deletion strains, locus YPL240C, strain hsp82, active compounds read low 0.996 | S. cerevisiae deletion strains, locus YPL241C, strain CIN2, active compounds read low 0.996 | S. cerevisiae deletion strains, locus YPL256C, strain CLN2, active compounds read low 0.959 | S. cerevisiae deletion strains, locus YPR119W, strain clb2, active compounds read low 0.983 | S. cerevisiae deletion strains, locus YPR141C, strain kar3, active compounds read low 0.967 | S. cerevisiae deletion strains, locus YPR163C, strain tif3, active compounds read low 0.973 | S. cerevisiae deletion strains, locus YPR167C, strain met16, active compounds read low 0.978 | S. cerevisiae deletion strains, strain wtn01, active compounds read low 0.964 | S. cerevisiae strains, strain wild type, active compounds read low 0.992
